# Most compounds without a hit are left out; they make up all but 3.1% or so of the library.
# TDP1 inh – blocks human tyrosyl-DNA phosphodiesterase 1. Q9NUW8. recombinant TDP1, AlphaScreen DNA substrate cleavage. Potency, µM (top dose mostly 130 µM), most hits filed as inhibitors. 350,000 compounds, 0.28% hits. AID 485290; also: nearly all actives have a fitted effect of over 40% in size
# Target sequence (Q9NUW8 whole entry, looked up): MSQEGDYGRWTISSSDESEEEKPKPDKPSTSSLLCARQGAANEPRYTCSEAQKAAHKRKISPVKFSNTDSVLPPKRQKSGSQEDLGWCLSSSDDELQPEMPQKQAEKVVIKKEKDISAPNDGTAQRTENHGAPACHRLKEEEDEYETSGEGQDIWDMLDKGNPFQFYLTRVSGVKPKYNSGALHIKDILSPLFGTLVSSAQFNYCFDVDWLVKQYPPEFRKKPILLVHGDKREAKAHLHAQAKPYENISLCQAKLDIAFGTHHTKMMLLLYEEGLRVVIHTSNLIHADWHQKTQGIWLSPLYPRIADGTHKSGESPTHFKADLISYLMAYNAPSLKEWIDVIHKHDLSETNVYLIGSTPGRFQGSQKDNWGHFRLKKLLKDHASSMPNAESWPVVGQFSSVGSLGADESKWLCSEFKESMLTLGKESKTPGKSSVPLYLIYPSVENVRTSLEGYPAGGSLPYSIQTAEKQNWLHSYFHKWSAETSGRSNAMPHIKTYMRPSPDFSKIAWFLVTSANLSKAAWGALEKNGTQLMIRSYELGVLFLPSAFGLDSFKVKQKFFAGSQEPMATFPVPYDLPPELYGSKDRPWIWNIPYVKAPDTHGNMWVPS
#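 Recombinant E. coli-expressed Tdp1 (1 nM) preincubated with compound 15 min at RT, then 5'-biotin/3'-phosphotyrosine-FITC DNA substrate (15 nM) added for 5 min. AlphaScreen beads (10 ug/ml) added, 10 min RT; tyrosine-FITC cleavage read as signal loss.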
# PLK1 PBD inh – blocks phosphopeptide binding to human PLK1 polo-box domain; AID 720504; P53350; 360,000 compounds, 2.8% hits; Plk1 PBD binding of FITC phosphopeptide, fluorescence polarization; Potency, µM, most hits filed as inhibitors; also: series mostly up to about 57 µM; nearly all actives have a fitted effect of over 65% in size
# Pin1 inhibitor – inhibitors of human Pin1. Q13526. Pin1 FP peptide displacement, HiFluor488, 10 min. Potency, µM (doses to about 115 µM), most hits filed as inhibitors. 390,000 compounds, 0.009% hits. AID 504891; active = well fitted inhibition curve with a large enough effect in the polarisation, with a control signal flat, not every such curve was filed as active; inconclusive = small, poorly fitted or top-dose-only effect, or effect the other way, or a change in a side signal; inactive = no such curve, though single readings can be large or run the other way; the % refers to the polarisation
# Tb PFK inh – blocks T. brucei phosphofructokinase | O15648 | T. brucei PFK, ADP-Glo luminescence | Potency, µM (doses to about 57.5 µM), hits mostly inhibitors | 330,000 compounds, 0.17% hits; also: nearly all actives have a fitted effect of over 60% in size
#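 Compounds were pin-transferred as a titration series up to 57 uM into substrate buffer (0.5 mM F6P, 0.1 mM ATP, pH 8.0), then 1.25 nM PFK was added and reactions ran 45 min before ADP-Glo detection.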
# S-ASM inh – inhibitors of human secretory acid sphingomyelinase; P17405; AID 504937; placental ASM, HMU-PC fluorogenic substrate, 60 min; 340,000 compounds, 0.006% hits; Potency, µM (top dose mostly 57.5 µM), hits mostly inhibitors
#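 Steps: dispense placental human ASM, pin compound, wait 10 min at room temperature, add HMU-PC0 substrate at 9 uM final, incubate 60 min at 37 °C, add stop solution raising pH to 10, read fluorescence.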
# VDR inh – blocks the human vitamin D receptor | P11473 | VDR-SRC2-3 peptide fluorescence polarization, 2 h | Potency, µM, actives largely listed as inhibitors | 400,000 compounds, 0.93% hits | AID 504847
#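 Inhibition of the VDR/SRC2-3 peptide interaction is quantified by fluorescence polarization. Compounds (23 nl, pintool) incubate with the reagents for 2 hours at ambient room temperature.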
# Numbers stand for hits; n = inactive; u = inconclusive; x = no result shown; [ ] = dose if it differs, or a comment. Unless noted, calls follow the shape of the dose curve; as a rule, active = well fitted curve in the direction sought with a large enough effect; inconclusive = small, poorly fitted or top-dose-only effect, or another doubt; inactive = no such curve, though single readings can be large; an effect the other way counts as inactive or inconclusive.
SMILES,TDP1 inh,PLK1 PBD inh,Pin1 inhibitor,Tb PFK inh,S-ASM inh,VDR inh
CC1=C([N+](=O)[O-])C(c2ccc(Cl)cc2)NC(=O)N1C (stereo not drawn),x,2.99µM,n,n,n,u
O=C(Nc1cc(Cl)ccc1Cl)N1CCCC1,n,8.44µM,n,n,n,u
O=C(O)c1ccccc1N(c1ccccc1)c1ccccc1,x,n,n,x,n,35.5µM
COc1ccc(-c2nn(-c3ccccc3)cc2C(=O)Nc2cccc(C(=O)O)c2)cc1[N+](=O)[O-],22.4µM,n,n,u,n,n
S=c1ccss1,n,x,x,x,x,20µM
CCN(CC)C(=S)SSC(=S)N(CC)CC,n,0.84µM,n,u,n,x
O=C(Oc1ccc(C(=S)N2CCOCC2)cc1)c1ccccc1F,n,21µM,n,n,n,u
CCOC(=O)N1CC=C2C(C#N)=C(N)C(C#N)(C#N)[C@H](c3ccc(OCC)c(OCC)c3)[C@H]2C1,n,n,u,n,n,n
Cc1cccc(N2C(S)=C(C#N)C(=O)NC2c2cccs2)c1 (stereo not drawn),n,u,n,n,n,50µM
Cc1ccc(CNC(=O)CSc2ncc3c(n2)-c2cc(Cl)ccc2N(C)S3(=O)=O)cc1,n,x,n,x,x,n
O=C(CSc1nc(-c2ccccc2)nc2c1Cc1ccccc1O2)Nc1ccc(C(=O)O)cc1,4.5µM,21µM,u,u,n,n
CCn1nc(C)c(Br)c1C(=O)Sc1ccccc1Cl,n,13.4µM,n,n,n,u
Cc1cccn2c(=O)cc(COc3cccc(NC(=O)COc4ccccc4)c3)nc12,n,x,n,x,x,n
O=C(NC1CCCCCCC1)c1cc(-c2ccccn2)nc2ccccc12,n,26.7µM,n,n,n,n
CCOC(=O)Cc1csc(NS(=O)(=O)c2ccc(F)cc2)n1,n,21.2µM,n,n[0.46 µM],n,n
COc1ccc(C(=O)OCC(=O)Nc2ncc([N+](=O)[O-])s2)cc1OC,x,9.5µM,x,n,n,u
CCOc1ccc(CNc2ccc(N3CCCC3)cc2)cc1,n,u,n,n,n,4µM
O=C(c1cnccn1)N1CCC[C@@]2(CCN(c3cccc(-c4ccccc4)c3)C2)C1,x,x,x,x,x,28µM
CC(=O)c1cc(-c2ccc(F)cc2)n(CC(=O)NC2CCCCCC2)c1C,n,x,n,x,x,n
CCOC(=O)c1c(NC(=O)CCCC(=O)O)sc2c1CCC2,n,n,n,n,n,n
CC(C)C[C@@H](CNCC(=O)[C@H](CC(C)C)NC(=O)c1[nH]cnc1C(=O)N[C@@H](C)CN)NC(=O)c1nc[nH]c1C(=O)N[C@@H](CC(C)C)C(=O)O,x,27µM,n,x,n,u
O=S1(=O)N=C(Oc2ccc(C(F)(F)F)cc2)c2ccccc21,n,x,n,x,x,x
COc1ccc(CCNC(=O)C(CC(C)C)N2Cc3ccccc3C2=O)c(OC)c1OC (stereo not drawn),n,x,n,x,x,n
O=C(CNC(=O)C(c1ccccc1)c1ccccc1)OCC(=O)c1cccc2ccccc12,n,x,n,x,x,n
O=C(O)c1cccc(NC(=O)c2cn(-c3ccccc3)nc2-c2cccc(Br)c2)c1,x,u,x,n,n,n
SMILES,TDP1 inh,PLK1 PBD inh,Pin1 inhibitor,Tb PFK inh,S-ASM inh,VDR inh
COC(=O)C(N)CS (stereo not drawn),n,x,x,x,x,18µM
Nc1ncc(O)c(N)n1,n,x,x,x,x,n
CC(=O)C1=C(C)OC2(O)c3ccccc3C(=O)C12O (stereo not drawn),n,n,u,n,n,1.6µM
Cc1cc(C)cc(NC(=O)Cn2nnc(C(=O)NCc3ccc(F)cc3)c2N)c1,n,3µM,n,n,n,20µM
COc1ccc(C2Nc3ccccc3C(=O)N2Cc2cccc(C(F)(F)F)c2)cc1COc1ccc(NC(C)=O)cc1 (stereo not drawn),n,x,n,x,x,x
COc1cc(-c2nn3c(-c4ccccc4)nnc3s2)cc(OC)c1OC,n,n,u,n,n,n
